Reference: PubChem BioAssay AID1159580 (chemical genetic matrix, 2015)
Values joined by “and” are separate entries in the source; they are usually repeats but may differ in a detail not shown here. Identical values can stand only once. Among all 5,500 compounds or so, about 2,000 (36%) were called active. Not shown: some 18% with an inconclusive outcome. Cut-off read from the data, not from the text of the source: active = normalized growth mostly below about 0.91 (no sharp cut-off); inconclusive = no clear call, values can overlap the other calls; inactive = mostly above about 0.92. The list shows a part of the results.

Test: chemical genetic growth profiling, strain panel (AID 1159580);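 note: tested at 20 µM; growth read once vehicle control cultures reached saturation at 30 °C; 1 = growth at the plate median or of vehicle wells; lower values mean less growth of the strain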
Conditions: S. cerevisiae deletion strains, growth OD

Measured: normalized growth

COc1ccc(C(=O)N2CCCC2=O)cc1
inactive: locus YAL013W, strain DEP1, active compounds read low 0.971 | locus YAL021C, strain ccr4, active compounds read low 0.981 | locus YAL026C, strain drs2, active compounds read low 0.976 | locus YAL030W, strain snc1, active compounds read low 0.956 | locus YAL040C, strain CLN3, active compounds read low 1.01 | locus YBL061C, strain skt5, active compounds read low 0.962 | locus YBR009C, strain hhf1, active compounds read low 0.969 | locus YBR021W, strain FUR4, active compounds read low 1.05 | locus YBR023C, strain chs3, active compounds read low 0.967 | locus YBR171W, strain sec66, active compounds read low 0.96 | locus YBR229C, strain ROT2, active compounds read low 0.953 | locus YBR231C, strain swc5, active compounds read low 0.967 | locus YBR279W, strain paf1, active compounds read low 0.987 | locus YCL011C, strain gbp2, active compounds read low 0.946 | locus YCL016C, strain dcc1, active compounds read low 0.976 | locus YCL029C, strain bik1, active compounds read low 0.983 | locus YCL061C, strain MRC1, active compounds read low 0.974 | locus YCL069W, strain vba3, active compounds read low 0.985 | locus YCR088W, strain abp1, active compounds read low 0.981 | locus YDL005C, strain med2, active compounds read low 0.974 | locus YDL035C, strain GPR1, active compounds read low 0.984 | locus YDL040C, strain nat1, active compounds read low 0.984 | locus YDL074C, strain BRE1, active compounds read low 0.961 | locus YDL101C, strain DUN1, active compounds read low 0.952 | locus YDL134C, strain PPH21, active compounds read low 0.993 | locus YDL185W, strain tfp1, active compounds read low 0.964 | locus YDL192W, strain arf1, active compounds read low 0.983 | locus YDR001C, strain nth1, active compounds read low 0.97 | locus YDR069C, strain doa4, active compounds read low 0.968 | locus YDR101C, strain arx1, active compounds read low 0.989 | locus YDR137W, strain rgp1, active compounds read low 0.967 | locus YDR150W, strain NUM1, active compounds read low 0.968 | locus YDR159W, strain sac3, active compounds read low 0.968 | locus YDR162C, strain NBP2, active compounds read low 0.968 | locus YDR195W, strain ref2 1 | locus YDR297W, strain sur2, active compounds read low 0.967 | locus YDR318W, strain mcm21, active compounds read low 0.996 | locus YDR334W, strain swr1, active compounds read low 0.939 | locus YDR335W, strain msn5, active compounds read low 0.975 | locus YDR388W, active compounds read low 0.999 | locus YDR392W, strain spt3, active compounds read low 0.929 | locus YDR502C, strain sam2, active compounds read low 0.995 | locus YEL003W, strain gim4, active compounds read low 0.981 | locus YEL037C, strain rad23, active compounds read low 0.979 | locus YEL061C, strain CIN8 (second series), active compounds read low 0.971 | locus YEL061C, strain CIN8, active compounds read low 0.983 | locus YER002W, strain NOP16, active compounds read low 1 | locus YER015W, strain faa2, active compounds read low 0.979 | locus YER016W, strain bim1, active compounds read low 0.984 | locus YER110C, active compounds read low 0.985 | locus YER111C, strain swi4, active compounds read low 0.978 | locus YER155C, strain BEM2 (second series), active compounds read low 0.974 | locus YER155C, strain BEM2, active compounds read low 0.995 | locus YER167W, strain BCK2, active compounds read low 0.983 | locus YFR010W, strain ubp6, active compounds read low 0.962 | locus YGL078C, strain dbp3, active compounds read low 0.985 | locus YGL086W, strain mad1, active compounds read low 0.987 | locus YGL167C, strain pmr1, active compounds read low 0.96 | locus YGL173C, strain kem1, active compounds read low 0.961 | locus YGL227W, strain vid30, active compounds read low 0.971 | locus YGL240W, strain doc1, active compounds read low 0.992 | locus YGL248W, strain PDE1, active compounds read low 0.977 | locus YGL253W, strain hxk2, active compounds read low 0.976 | locus YGR078C, strain PAC10, active compounds read low 0.973 and 1 | locus YGR135W, strain pre9, active compounds read low 0.981 | locus YGR229C, strain SMI1, active compounds read low 0.994 and 1.02 | locus YGR252W, strain gcn5, active compounds read low 1.05 | locus YHR013C, strain ard1, active compounds read low 0.962 | locus YHR027C, strain rpn1, active compounds read low 0.956 | locus YHR030C, strain SLT2, active compounds read low 0.992 | locus YHR079C, strain IRE1 (second series), active compounds read low 0.991 | locus YHR094C, strain hxt1, active compounds read low 0.991 | locus YHR129C, strain ARP1, active compounds read low 0.992 | locus YHR142W, strain chs7, active compounds read low 0.91 | locus YHR200W, strain rpn10, active compounds read low 0.989 | locus YIL066C, strain RNR3, active compounds read low 0.986 | locus YIL073C, strain SPO22, active compounds read low 1.01 | locus YIL125W, strain kgd1, active compounds read low 0.992 | locus YIR030C, strain dcg1, active compounds read low 0.981 | locus YJL092W, strain hpr5, active compounds read low 0.975 | locus YJL095W, strain BCK1 (second series), active compounds read low 0.973 | locus YJL095W, strain BCK1, active compounds read low 1 | locus YJL115W, strain asf1, active compounds read low 0.957 | locus YJL129C, strain trk1, active compounds read low 1.01 | locus YJL134W, strain LCB3, active compounds read low 0.977 | locus YJL154C, strain vps35, active compounds read low 0.975 | locus YJL164C, strain tpk1, active compounds read low 0.985 | locus YJL166W, strain qcr8, active compounds read low 0.945 | locus YJL168C, strain set2, active compounds read low 0.992 | locus YJL187C, strain SWE1 (second series), active compounds read low 0.98 | locus YJL187C, strain SWE1, active compounds read low 0.975 | locus YJR043C, strain POL32, active compounds read low 1
